Bioassay records as filed in PubChem BioAssay.
Only some compounds are listed: those with a hit (about 2.4% of all), similar ones and a draw of the others.
WRN helicase inh-1: inhibitors of human WRN helicase. WRN helicase unwinding, fluorescent forked duplex, kinetic. Potency, µM (top dose mostly 114 µM), hits mostly inhibitors. 360,000 compounds, 0.46% hits; also: nearly all actives have a fitted effect of over 55% in size
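Enzyme (20 nM final) and test compound sit together 15 min at room temperature before substrate addition. Substrate is a single-forked duplex oligonucleotide (100 nM) labelled with fluorophore and quencher, with 2 mM ATP; helicase unwinding raises red fluorescence, read kinetically.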
Pol eta inh-1: DNA polymerase eta (human) inhibition; recombinant Pol eta, fluorescent DNA replication assay; Potency, µM (titrated, usually from 114 µM), hits mostly inhibitors; 390,000 compounds, 1.2% hits
Target sequence (Q9Y253 whole entry, looked up): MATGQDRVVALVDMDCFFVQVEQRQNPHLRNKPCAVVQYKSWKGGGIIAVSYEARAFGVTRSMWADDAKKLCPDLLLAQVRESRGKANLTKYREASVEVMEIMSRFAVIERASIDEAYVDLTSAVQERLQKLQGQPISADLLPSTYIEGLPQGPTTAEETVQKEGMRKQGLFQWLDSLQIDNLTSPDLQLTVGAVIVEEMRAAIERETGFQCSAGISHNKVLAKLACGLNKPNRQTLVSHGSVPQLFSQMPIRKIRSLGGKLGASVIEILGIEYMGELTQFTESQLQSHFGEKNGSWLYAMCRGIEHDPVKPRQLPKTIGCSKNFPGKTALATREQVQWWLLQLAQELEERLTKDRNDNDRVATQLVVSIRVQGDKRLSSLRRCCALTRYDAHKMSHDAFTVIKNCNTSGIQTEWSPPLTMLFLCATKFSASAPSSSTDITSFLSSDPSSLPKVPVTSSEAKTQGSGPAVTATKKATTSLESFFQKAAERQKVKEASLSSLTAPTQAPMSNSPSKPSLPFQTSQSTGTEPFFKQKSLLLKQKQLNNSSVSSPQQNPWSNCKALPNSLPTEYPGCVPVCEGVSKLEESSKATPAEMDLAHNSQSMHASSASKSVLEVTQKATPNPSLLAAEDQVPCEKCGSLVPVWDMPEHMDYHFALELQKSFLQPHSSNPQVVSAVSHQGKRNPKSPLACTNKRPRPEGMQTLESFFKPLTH
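Pol eta at 10 nM preincubated with compounds 15 min at room temperature; reaction started with fluorescent substrate (50 nM final) and read kinetically at 0 and 10 min.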
FEN1 inh-1: inhibitors of human flap endonuclease 1; Potency, µM (series often up to 114 µM), hits mostly inhibitors; Recombinant FEN1 flap cleavage, fluorescence, 15 min; P39748; 390,000 compounds, 0.35% hits; also: nearly all actives have a fitted effect of over 65% in size
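With each library titrated from low to high concentration, compounds met 10 nM FEN1 for 15 min at room temperature before 50 nM substrate was added; readings at 0 and 15 min fed four-parameter Hill curve fits.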
POLI inh: blocks human DNA polymerase iota activity. Q9UNA4. Pol iota fluorescent replication assay, 10 min. Potency, µM (titrated, usually from 115 µM), actives largely listed as inhibitors. 390,000 compounds, 1% hits. AID 588590
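Pol iota at 10 nM preincubated 15 min with compounds at room temperature; reaction started with fluorescent substrate, 50 nM final. Fluorescence read kinetically at 0 and 10 min; buffer-only wells as negative control.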
Pol kappa inh-1: DNA polymerase kappa (human) inhibition; Potency, µM (doses to about 107 µM), most hits filed as inhibitors; purified Pol kappa, fluorescent DNA synthesis assay, 10 min; 400,000 compounds, 0.53% hits
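Pol kappa 10 nM + cpd, 15 min RT; start w/ substrate 50 nM final; fluorescence kinetic read, 0 and 10 min. Neg ctrl: buffer, no enzyme.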
POLB inh: inhibitors of human DNA polymerase beta; Potency, µM (top dose mostly 114 µM), hits mostly inhibitors; Pol beta primer extension/strand displacement, fluorescence kinetic; 340,000 compounds, 1.3% hits; P06746
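Curves were derived by four-parameter Hill fits of normalized qHTS data. The kinetic fluorescent primer-extension read was taken at 0 and 10 min after 50 nM substrate, following a 15 min room-temperature preincubation of 10 nM enzyme with compounds.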
GALK inh confirm: galactokinase (human) inhibition, confirmation. shares compounds with Pol eta inh-1. purified GALK, Kinase-Glo ATP depletion luminescence. Potency, µM (titrated, usually from 115 µM), hits mostly inhibitors. 150 compounds, 70% hits. AID 2015
Redox cycling: redox cycling activity in phenol red-HRP assay. shares compounds with Pol eta inh-1. 150 compounds, 40% hits. Potency, µM (top dose mostly 115 µM), usual class: inhibitors. Phenol red-HRP H2O2 redox cycling, absorbance 600 nm
HEK293 viability: counter-screen for GALK inhibitors: HEK293 cell cytotoxicity. shares compounds with Pol eta inh-1. AID 2547. Potency, µM (top dose mostly 46.1 µM), usual class: inhibitors. 170 compounds, 10% hits. HEK-293 viability, ATP luminescence (CellTiter-Glo), 24/48 h
Pol kappa inh-2: Pol kappa (human) inhibition, cherry-pick confirmation | shares compounds with Pol eta inh-1 | purified Pol-kappa, fluorescent strand-displacement substrate | 920 compounds, 76% hits | Potency, µM, actives largely listed as inhibitors | AID 720501
Pol eta inh-2: confirmation of human DNA polymerase eta inhibitors. shares compounds with Pol eta inh-1. Pol eta primer extension, TAMRA/BHQ fluorescence, 10 min. Potency, µM, actives largely listed as inhibitors. 2,600 compounds, 64% hits. AID 720502
FEN1 inh-2: confirmation of human FEN1 inhibitors; shares compounds with FEN1 inh-1; FEN1 flap cleavage, TAMRA/BHQ2 fluorogenic DNA substrate; Potency, µM, most hits filed as inhibitors; 880 compounds, 79% hits; AID 720498; also: nearly all actives have a fitted effect of over 60% in size
WRN helicase inh-2: WRN helicase inhibition, cherry-pick retest. 610 compounds, 63% hits. shares compounds with WRN helicase inh-1. Potency, µM (top dose mostly 57.1 µM), hits mostly inhibitors. WRN helicase DNA unwinding, fluorescence kinetic. AID 720497; also: nearly all actives have a fitted effect of over 65% in size
TO DNA binding: counter-screen for WRN helicase inhibitors: DNA binding. 610 compounds, 10% hits. Potency, µM (titrated, usually from 57.1 µM), usual class: inhibitors. shares compounds with WRN helicase inh-1. thiazole orange DNA binding displacement, fluorescence;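 also: drop in dye fluorescence marks compound binding to DNA; nearly all actives have a fitted effect of over 60% in size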
BLM helicase inh: BLM helicase inhibition, WRN selectivity check. Potency, µM (top dose mostly 57.1 µM), usual class: inhibitors. 610 compounds, 60% hits. shares compounds with WRN helicase inh-1. Recombinant BLM helicase DNA unwinding, red fluorescence; also: nearly all actives have a fitted effect of over 60% in size
Large screens that a line does not name were inactive (follow-up assays come after a bar, where shown). Calls follow the shape of the dose curve; as a rule, active = well fitted curve in the direction sought with a large enough effect; inconclusive = small, poorly fitted or top-dose-only effect, or another doubt; inactive = no such curve, though single readings can be large; an effect the other way counts as inactive or inconclusive.

COc1ccc(N(C(=O)c2ccccc2C)S(=O)(=O)c2ccc3c(c2)n(C)c(=O)n3C)cc1	none (no result: WRN helicase inh-1)
CCC(=O)c1ccc(CCCCCC(=O)O)s1	WRN helicase inh-1 inconclusive, Pol eta inh-1 8.9µM, POLI inh inconclusive, Pol kappa inh-1 inconclusive, POLB inh 35µM | Pol eta inh-2 38 | WRN helicase inh-2 22µM | TO DNA binding inactive | BLM helicase inh 22µM
O=C(O)CC(C(=O)O)N1C(=O)/C(=C/c2ccc(-c3nc4ccccc4s3)o2)SC1=S (stereo not drawn)	WRN helicase inh-1 28.2µM, Pol eta inh-1 2.82µM, FEN1 inh-1 35.5µM, POLI inh 1µM, Pol kappa inh-1 4.47µM, POLB inh 10µM | Pol eta inh-2 30.1 | FEN1 inh-2 60.1 | WRN helicase inh-2 21.5µM | TO DNA binding inactive | BLM helicase inh inactive
COc1ccccc1C1N=C(Nc2nc3ccccc3o2)NC2=C1C(=O)CC(C)(C)C2 (stereo not drawn)	none (no result: WRN helicase inh-1, Pol eta inh-1, POLB inh) | HEK293 viability inactive
Cc1cnc(C(=O)OCC(=O)c2ccccc2)cn1	none (no result: POLB inh)
CC1CCN(S(=O)(=O)c2ccc3c(c2)CCN3C(=O)Nc2ccccc2Br)CC1	none (no result: WRN helicase inh-1, Pol eta inh-1)
CC(C)Oc1ccc(CNC(=O)CN2C(=O)c3cccnc3Oc3ccc(Cl)cc32)cc1	none (no result: WRN helicase inh-1)
Cc1oc(-c2ccc(C(=O)NCCC(C)C)cc2)nc1CS(=O)(=O)c1ccccc1	POLB inh inconclusive (no result: WRN helicase inh-1)
CC1=NOC(=O)/C1=C\c1ccc(-c2cccc(Cl)c2)o1	WRN helicase inh-1 13.4µM, Pol eta inh-1 20µM, FEN1 inh-1 50.1µM, POLI inh inconclusive, POLB inh inconclusive | Pol eta inh-2 inconclusive | WRN helicase inh-2 inconclusive | TO DNA binding inactive | BLM helicase inh 7.64µM
COc1ccc2c(Sc3ccccc3)c(C(=O)N3CCC(C)CC3)[nH]c2c1	none (no result: WRN helicase inh-1)
CN(C)CCCNc1ncnc2sc(-c3ccccc3)cc12	FEN1 inh-1 inconclusive, POLI inh inconclusive, POLB inh inconclusive | FEN1 inh-2 inconclusive
N#C/C(=C\c1ccc(-c2ccc(C(=O)O)cc2)o1)c1nc2ccccc2[nH]1	WRN helicase inh-1 inconclusive, Pol eta inh-1 28.2µM, FEN1 inh-1 44.7µM, POLI inh 31.6µM, Pol kappa inh-1 inconclusive, POLB inh inconclusive | Pol kappa inh-2 13.4 | Pol eta inh-2 33.8 | WRN helicase inh-2 19.2µM | TO DNA binding inactive | BLM helicase inh 24.1µM
Cc1sc2nc3c(SC(C)C(=O)O)cc(C(=O)c4ccccc4O)cn3c(=O)c2c1C (stereo not drawn)	WRN helicase inh-1 inconclusive, Pol eta inh-1 inconclusive, POLI inh inconclusive, POLB inh inconclusive
Cc1cccc(NC(=O)Cn2c(=O)c3cccn3c3ccccc32)c1C	none (no result: WRN helicase inh-1)
COc1cc(O)c(CC=C(C)C)c(O)c1C(=O)CCc1ccc(O)cc1	none
O=C(NNc1cc(N2CCOCC2)nc(N2CCOCC2)n1)c1ccc([N+](=O)[O-])cc1	Pol eta inh-1 89µM, POLI inh 6.3µM | GALK inh confirm 24µM | Redox cycling 4.2µM | HEK293 viability inactive | FEN1 inh-2 inconclusive
COc1ccc(C2C(=O)N(C3CCCCC3)CC(=O)N2CCc2ccc(C)cc2)cc1OC (stereo not drawn)	none (no result: WRN helicase inh-1)
COc1cc([N+](=O)[O-])cc(/C=C2/SC(=S)N(Cc3ccccc3)C2=O)c1O	WRN helicase inh-1 2.7µM, Pol eta inh-1 inconclusive, FEN1 inh-1 16µM, POLI inh 14µM, POLB inh 18µM | Pol kappa inh-2 19 | Pol eta inh-2 43 | FEN1 inh-2 21 | WRN helicase inh-2 7.6µM | TO DNA binding 14µM | BLM helicase inh 5.4µM
CNc1ccc2c3c(cccc13)C(=O)N(C)C2=O	WRN helicase inh-1 inconclusive, FEN1 inh-1 inconclusive, POLI inh inconclusive | FEN1 inh-2 inconclusive
COc1ccc(OCCCCn2c(C3CC(=O)N(c4cccc(Cl)c4)C3)nc3ccccc32)cc1 (stereo not drawn)	none (no result: WRN helicase inh-1)
COc1ccc(CCNC(=O)COC(=O)c2ccc([N+](=O)[O-])o2)cc1	Pol eta inh-1 inconclusive, FEN1 inh-1 inconclusive, POLI inh inconclusive (no result: POLB inh) | FEN1 inh-2 17
Cn1c(=O)c(C(=O)Nc2ncccc2O)c(O)c2ccccc21	FEN1 inh-1 50.1µM | FEN1 inh-2 60.1
COc1cc(/C=C(\C#N)c2nc3ccc(C)cc3[nH]2)cc([N+](=O)[O-])c1O	WRN helicase inh-1 inconclusive, Pol eta inh-1 22µM, FEN1 inh-1 50µM, POLI inh inconclusive, POLB inh 45µM | Pol kappa inh-2 24 | Pol eta inh-2 76 | FEN1 inh-2 inconclusive | WRN helicase inh-2 22µM | TO DNA binding 11µM | BLM helicase inh 12µM
CN1CCc2c(sc(/N=C/c3c[nH]c4ccccc34)c2C#N)C1	FEN1 inh-1 inconclusive | FEN1 inh-2 inconclusive
